Only a selection was taken, and hits are over-represented in it overall.
Glioma ERSR ind: qHTS for Inducers of the Endoplasmic Reticulum Stress Response (ERSR) in Human Glioma: qHTS. U87-MG GRP78 promoter luciferase reporter, 16 h. Potency, µM, inactives show top-dose activation, usual class: activators. actives 0.02% (n = 420,000); further: series mostly up to about 76 µM; % of control where 0% means no effect; nearly all actives have a fitted effect of over 35% in size
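Stably transfected U87-MG glioma cells carrying a GRP78-based luciferase sensor; 16 h compound incubation. Luminescence end-point read 10 min after Bright-Glo addition at room temperature.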
G9a inh: qHTS Assay for Inhibitors of Histone Lysine Methyltransferase G9a. Histone-lysine N-methyltransferase EHMT2 (Homo sapiens), Q96KQ7. G9a H3K9 monomethylation, AlphaScreen, 2 h. Potency, µM (highest dose often 102 µM), inactives show at the highest dose activity, negative = inhibition, actives largely listed as inhibitors. actives 8.8% (n = 350,000); further: on the % scale 0 is the no-effect control and ±100 the full control effect; nearly all actives have a fitted effect of over 75% in size
Target sequence (Q96KQ7 913-1193 limits assumed): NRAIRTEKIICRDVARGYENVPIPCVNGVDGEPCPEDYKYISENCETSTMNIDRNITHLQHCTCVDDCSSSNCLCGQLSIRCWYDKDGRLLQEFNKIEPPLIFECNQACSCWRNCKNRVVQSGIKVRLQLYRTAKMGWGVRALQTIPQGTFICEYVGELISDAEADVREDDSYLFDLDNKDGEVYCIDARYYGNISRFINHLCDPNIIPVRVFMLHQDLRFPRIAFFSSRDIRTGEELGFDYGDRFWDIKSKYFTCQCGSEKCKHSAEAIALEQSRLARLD
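AlphaScreen detection with an anti-monomethyl H3K9 antibody quantified product after a 2 h room-temperature reaction containing 500 nM biotinylated H3K9 peptide, 20 µM SAM and 20 nM enzyme, which had been preincubated 15 min with compound.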
VDR inh: Inhibitors of the vitamin D receptor (VDR): qHTS; Vitamin D3 receptor (Homo sapiens), P11473; VDR-SRC2-3 peptide fluorescence polarization, 2 h; Potency, µM, without a hit: max response, negative = inhibition, hits mostly inhibitors; actives 0.93% (n = 400,000); AID 504847, 2011; further: on the % scale 0 is the no-effect control and ±100 the full control effect
Target sequence (P11473 whole entry, looked up): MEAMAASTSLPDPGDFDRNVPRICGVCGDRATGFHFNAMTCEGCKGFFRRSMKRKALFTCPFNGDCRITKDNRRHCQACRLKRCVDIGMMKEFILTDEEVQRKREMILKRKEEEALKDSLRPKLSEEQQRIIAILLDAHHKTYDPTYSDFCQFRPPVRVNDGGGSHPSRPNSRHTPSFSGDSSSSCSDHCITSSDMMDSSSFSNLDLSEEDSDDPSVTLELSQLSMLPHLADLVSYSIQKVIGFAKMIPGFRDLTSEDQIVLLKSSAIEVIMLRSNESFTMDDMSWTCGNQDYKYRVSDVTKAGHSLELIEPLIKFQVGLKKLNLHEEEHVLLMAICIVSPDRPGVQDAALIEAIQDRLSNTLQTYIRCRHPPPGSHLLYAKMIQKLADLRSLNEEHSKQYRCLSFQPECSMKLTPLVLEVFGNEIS
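Fluorescence polarization assay of small-molecule disruption of VDR binding to coregulator peptide SRC2-3. Compounds and controls pin-transferred, then read after 2 h incubation at ambient room temperature.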
Sfp PPTase inh: qHTS Assay for Inhibitors of Bacillus subtilis Sfp phosphopantetheinyl transferase (PPTase); Biochemical Sfp PPTase activity, qHTS; Potency, µM, for the others: largest response in the series, negative = inhibition, most hits filed as inhibitors; 4'-phosphopantetheinyl transferase ffp (Bacillus subtilis), Q9F4F7; actives 3.5% (n = 310,000);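 further: the enzyme is Sfp with the accession as filed and its product quenches rhodamine fluorescence; 0% = enzyme reaction without inhibitor and -100% = no enzyme wells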
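Fluorescence-quenching assay with 15 nM Sfp, 5 uM rhodamine-CoA and 12.5 uM BHQ-2-labelled ybbR peptide in pH 7.6 Hepes/MgCl2 buffer. Enzyme was pre-incubated with compound for 15 min at room temperature. Rate was taken from the 30-min fluorescence change (525/598 nm).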
12-LOX inh: Primary qHTS assay for inhibitors of human arachidonate 12S-lipoxygenase (ALOX12): Round 2. actives 1.1% (n = 580,000). Polyunsaturated fatty acid lipoxygenase ALOX12 (Homo sapiens), P18054. Potency, µM (highest dose often 108 µM), for inactives: at the highest dose activity change, negative = inhibition, actives largely listed as inhibitors. purified 12hLO, xylenol orange hydroperoxide absorbance; further: on the % scale 0 is the no-effect control and ±100 the full control effect
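Purified human 12hLO at 150 nM in 25 mM Hepes, 0.01% Triton X-100, pH 7.0, preincubated 15 min at room temperature with compound. Reaction started with 40 uM arachidonic acid, 30 min at room temperature. Hydroperoxide measured by Fe-xylenol orange, 573/405 nm absorbance ratio.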
The depositor's hits bear a star; ? = inconclusive; . = not tested or not shown; [ ] = dose if it differs, or a comment. The call rests on the fitted dose curve; in most records, active means well fitted curve in the direction sought with a large enough effect; inconclusive means small, poorly fitted or top-dose-only effect, or another doubt; inactive means no such curve, though single readings can be large; an effect the other way counts as inactive or inconclusive. Potency means the concentration at half of the fitted maximal effect.

SMILES | Glioma ERSR ind | G9a inh | VDR inh | Sfp PPTase inh | 12-LOX inh
CCCOc1ccc(C(=O)NNC(=S)NC(=O)c2ccco2)cc1 | ? | 39.8µM* | -29.3% | 3.2% | 39.8µM*
Cc1ccc(S(=O)(=O)N2CCC(C(=O)OCC(=O)NCc3ccco3)CC2)cc1C | -1.6% | -18.5%[59 µM] | 6.0% | . | -21.7%
CC(C)S(=O)(=O)c1csc(C(=O)NN)c1Cl | -1.0% | 44.7µM* | -1.8% | ? | ?
CCOc1cccc(C(=O)NC(=S)Nc2cccnc2)c1 | 4.5% | 10µM* | -9.7% | 44.7µM* | -21.9%
CCc1ccc2c(CN(CC)Cc3nc4ccccc4c(=O)[nH]3)cc(=O)oc2c1 | -1.2% | 3.55µM* | -19.7% | -21.2% | ?
N#Cc1c(-c2ccco2)c2c([nH]c1=S)CCCC2 | -3.0% | ? | -10.1% | 4.47µM* | 31.6µM*
O=c1c2cc(Br)ccc2ncn1Cc1ncc(-c2ccccc2)o1 | . | . | . | . | -14.0%
COc1ccc(S(=O)(=O)NCc2ccncc2)cc1NC(=O)c1ccccc1 | -5.4% | -9.9%[0.501 µM] | 0.2% | . | ?
COC(=O)c1ccc(COc2ccc(/C=N/Nc3cccc(C(=O)O)c3)cc2)cc1 | -12.9% | 8.91µM* | -19.1% | 4.9% | ?
O=C(C1CCN(Cc2ccc(F)cc2)CC1)N1CCN(C/C=C/c2ccccc2)CC1 | -3.5% | 50.1µM* | -8.9% | -19.8% | -13.2%
C/C(=N\NC(=O)Cc1c(F)cccc1Cl)c1cccnc1 | -3.7% | 50.1µM* | -2.0% | -5.1% | 461.6%
O=C(Nc1ccncc1)C1CCN(C(=O)c2ccc3ccccc3n2)CC1 | . | . | . | . | 8.2%
Cn1c(=O)n(C)c2cc(Sc3ccccc3Cl)c(NC(=O)C(C)(C)C)cc21 | . | . | . | . | 9.2%
COc1ccccc1CNc1nc(-c2ccoc2)nc2ccccc12 | 0.6% | 3.4%[0.501 µM] | ? | -4.4% | ?
Cn1cc([C@@H]2C[C@H]3CN(Cc4cccc(Cl)c4)C(=O)[C@]34CCCN24)c2ccccc21 | -2.9% | 50.1µM* | 19.7% | -9.2% | -2.4%
N#Cc1c(=O)c2nc(NCCCO)ncc2n2c(=O)c3ccccc3[nH]c12 | 0.5% | 44.7µM* | -10.6% | -0.1% | -53.9%
Cc1c(-c2ccc(Cl)cc2)c(=O)oc2cc(OC(=O)N3CCOCC3)ccc12 | . | . | . | . | 9.9%
CN(C)/N=C/c1ccc(/C=N/NC(N)=S)o1 | -2.3% | ? | -12.0% | 44.7µM* | -6.3%
COC(=O)CSC1=C(C#N)C(c2cccc(OC)c2)CC(=O)N1 (stereo not given) | -3.0% | 70.8µM* | -9.1% | 2.3% | 3.1%
CC1(C)Cc2c(C#N)c(NCCN3CCOCC3)nc(-c3ccco3)c2CO1 | -3.0% | -12.0%[59 µM] | -20.2% | -21.4% | 0.0%
CCCCNCCOCCSc1ccc(Cl)cc1 | -4.2% | 8.91µM* | 13.3% | -10.2% | ?
Fc1ccc2nc(CO[C@H]3CN(CC4CC4)C[C@H]3F)[nH]c2c1 | . | . | . | . | 40.8%[176 µM]
Fc1ccc(C2c3cccn3CCN2C(=S)Nc2cccc(F)c2)cc1 (stereo not given) | -4.7% | -45.9% | 14.9% | 20.6% | -18.3%
Cc1ccccc1-c1[nH]nc2ncc(-c3cn[nH]c3)nc12 | . | . | . | . | 33.2%[176 µM]
Cc1ccc(/C=C2\SC(=S)N(CCCC(=O)Nc3ccccn3)C2=O)cc1 | -14.1% | 70.8µM* | -3.2% | 14.6% | ?
SMILES | Glioma ERSR ind | G9a inh | VDR inh | Sfp PPTase inh | 12-LOX inh
C/C(CCN1CCc2nc(-c3ccccc3)c(-c3ccccc3)cc2C1)=N\OC[C@@H](C)[C@H](OCc1ccccc1)C(C)C | -5.1% | 44.7µM* | -18.4% | 0.5% | .
COC(=O)C1(NC(=O)CCNC(=O)C2CCCC2)CCC(C)CC1 (stereo not given) | . | . | . | . | -6.0%
O=C(Nc1nc(=S)ss1)c1ccc(Cl)cc1Cl | -3.0% | ? | -14.1% | 12.6µM* | ?
CC1CCC(C(=O)c2c(O)c3ccccc3oc2=O)CC1 (stereo not given) | -1.8% | 50.1µM* | -2.7% | 13.0% | 0.0%
COCc1cc(C)nc2sc3c(c12)NCN(c1ccccc1C)C3=O | . | . | . | . | -12.9%
CC(Sc1ccc2ccccc2n1)C(=O)NC(N)=O (stereo not given) | . | . | . | . | 4.7%
O=C(/C=C/Sc1ccccc1)Nc1ccccc1 | . | . | . | . | -25.4%
O=c1oc2ccc(Br)cc2cc1S(=O)(=O)N1CCCCCC1 | . | . | . | . | 21.4%
COC(=O)c1c(-c2cccs2)csc1NC(=O)c1ccc(Br)cc1 | 0.7% | 1.58µM* | ? | . | ?
CC(=O)NNC(=S)Nc1ccccc1 | . | . | . | . | 71.0%
CC1N(C)c2cccc3cccc(c23)N1C | -1.2% | 2µM* | -4.0% | -10.9% | ?
Cc1ccc(NS(=O)(=O)c2ccc(Br)s2)nc1 | 0.6% | 39.8µM* | -0.2% | ? | -3.4%
O=C(NCc1ccccn1)C1CCC(CNS(=O)(=O)c2ccccc2)CC1 (stereo not given) | . | . | . | . | 7.5%
O=C(/C=C/c1cccs1)c1ccc(NC(=O)c2cccc(Br)c2)cc1 | -5.5% | -27.3%[59 µM] | -6.0% | -8.0% | 45.5%
Cc1cc(/C=C2\C(=O)NN(c3ccccc3)C2=O)c(C)n1-c1ccccc1O | 7.7% | 1.5%[59 µM] | -14.8% | 5.0% | -18.7%
CS(=O)(=O)N(Cc1ccccc1)c1ccc(C(=O)NCCSCc2ccco2)cc1 | -2.8% | 5.9%[59 µM] | -14.9% | 28.2µM* | 0.0%
NC(=S)Nc1ccc(S(=O)(=O)c2ccc(NC(N)=S)cc2)cc1 | -3.8% | ? | -13.2% | 3.2% | 39.8µM*
CCOc1ccc(C(N)=S)cc1 | . | . | . | . | 14.1µM*
CC(NC(=O)c1ccccc1C(F)(F)F)C1CC2CCC1C2 (stereo not given) | . | . | . | . | 24.6%
C=CCOc1ccc(NC(=O)c2ccc(C(C)(C)C)cc2)cc1 | . | . | . | . | 13.9%
CN(CC(=O)Nc1ccc(N2CCOCC2)cc1)C(=O)CCCOc1ccc(Cl)cc1Cl | 4.0% | 20µM* | 18.3% | . | -16.4%
O=c1[nH]c(-c2ccncc2)nc2ccccc12 | -0.2% | 8.91µM* | 79.4µM* | 14.1µM* | -27.2%
Cc1cccc(NC(=O)c2n[nH]c([N+](=O)[O-])c2Br)c1C | -11.3% | 39.8µM* | -5.3% | 18.3% | ?
COc1ccc(S(=O)(=O)c2c(C)c(C)n(CC(C)C)c2NC(=O)C2CCCO2)cc1 (stereo not given) | . | . | . | . | -15.2%
O=C(OCc1ccc([N+](=O)[O-])cc1)c1cc(S(=O)(=O)N2CCCCC2)ccc1N1CCOCC1 | -3.5% | ? | -7.0% | . | -24.8%
Cc1cc(-c2csc(NC(=O)c3ccc(C#N)cc3)n2)c(C)n1Cc1ccccc1 | -4.2% | 44.7µM* | -30.1% | 14.2% | -8.4%

Compound activity from PubChem BioAssay.
